From ChEMBL document CHEMBL2218924, “A broad activity screen in support of a chemogenomic map for kinase signalling research and drug discovery” (Biochem J, 2013) come the findings set out here.

Assay [1] has as its target MAP kinase-activated protein kinase 2 (Homo sapiens) (UniProt P49137). The following applies: at 10 µM.
Assay [2] deals with MAP kinase-activated protein kinase 3 (Homo sapiens) (UniProt Q16644). Particulars: at 10 µM.
Assay [3] concerns the target Serine/threonine-protein kinase MARK1 (Homo sapiens) (UniProt Q9P0L2). Particulars: at 1 µM.
Assay [4] has the same target. The following applies: at 10 µM.
Assay [5] has as its target Maternal embryonic leucine zipper kinase (Homo sapiens) (UniProt Q14680). The following applies: at 1 µM.
Assay [6] addresses T1, Dual specificity mitogen-activated protein kinase kinase 6 (Homo sapiens) (UniProt P52564).
T1 sequence (whole entry): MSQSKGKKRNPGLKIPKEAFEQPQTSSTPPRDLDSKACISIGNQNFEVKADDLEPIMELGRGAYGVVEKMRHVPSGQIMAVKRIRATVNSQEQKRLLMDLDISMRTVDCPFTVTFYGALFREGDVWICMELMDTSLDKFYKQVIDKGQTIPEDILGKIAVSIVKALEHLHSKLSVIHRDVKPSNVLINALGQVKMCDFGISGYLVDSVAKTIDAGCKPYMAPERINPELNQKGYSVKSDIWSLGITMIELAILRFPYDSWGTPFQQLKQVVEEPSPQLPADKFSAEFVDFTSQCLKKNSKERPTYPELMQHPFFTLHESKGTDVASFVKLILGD
Particulars: at 1 µM.

The target in assay [7] is T1, Dual specificity mitogen-activated protein kinase kinase 6 (Homo sapiens). Particulars: at 10 µM.
In assay [8] the target is Myosin light chain kinase, smooth muscle (Homo sapiens) (UniProt Q15746). The following applies: at 1 µM.
Assay [9] has the same target. The following applies: at 10 µM.
Assay [10] has as its target Mitogen-activated protein kinase kinase kinase 9 (Homo sapiens) (UniProt P80192). Particulars: at 1 µM.
The target is the same in assay [11]. The following applies: at 10 µM.
For assay [12], the target named is Serine/threonine-protein kinase MRCK alpha (Homo sapiens) (UniProt Q5VT25). The following applies: at 1 µM.
The target is the same in assay [13]. The following applies: at 10 µM.
The target of assay [14] is Dual specificity mitogen-activated protein kinase kinase 1 (Homo sapiens) (UniProt Q02750). The following applies: at 1 µM.
Sequence of Dual specificity mitogen-activated protein kinase kinase 1 (Homo sapiens) (Q02750 whole entry): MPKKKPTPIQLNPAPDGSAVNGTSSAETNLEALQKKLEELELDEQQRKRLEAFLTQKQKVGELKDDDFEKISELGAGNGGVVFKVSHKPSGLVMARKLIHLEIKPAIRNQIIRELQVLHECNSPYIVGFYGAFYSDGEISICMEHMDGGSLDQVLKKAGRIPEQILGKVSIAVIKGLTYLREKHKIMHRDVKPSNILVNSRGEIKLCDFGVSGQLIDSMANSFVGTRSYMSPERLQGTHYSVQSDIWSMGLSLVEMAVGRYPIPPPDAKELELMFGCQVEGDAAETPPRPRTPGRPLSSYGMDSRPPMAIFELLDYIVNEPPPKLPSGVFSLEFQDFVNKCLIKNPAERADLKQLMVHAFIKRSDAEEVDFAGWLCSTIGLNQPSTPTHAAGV
Assay [15] has the same target. The following applies: at 10 µM.
Assay [16] addresses Maternal embryonic leucine zipper kinase (Homo sapiens) (UniProt Q14680). The following applies: at 10 µM.
Assay [17] addresses Misshapen-like kinase 1 (Homo sapiens) (UniProt Q8N4C8). The following applies: at 1 µM.
The target is the same in assay [18]. Particulars: at 10 µM.
Assay [19] concerns the target T2, Dual specificity mitogen-activated protein kinase kinase 7 (Homo sapiens) (UniProt O14733).
T2 sequence (whole entry): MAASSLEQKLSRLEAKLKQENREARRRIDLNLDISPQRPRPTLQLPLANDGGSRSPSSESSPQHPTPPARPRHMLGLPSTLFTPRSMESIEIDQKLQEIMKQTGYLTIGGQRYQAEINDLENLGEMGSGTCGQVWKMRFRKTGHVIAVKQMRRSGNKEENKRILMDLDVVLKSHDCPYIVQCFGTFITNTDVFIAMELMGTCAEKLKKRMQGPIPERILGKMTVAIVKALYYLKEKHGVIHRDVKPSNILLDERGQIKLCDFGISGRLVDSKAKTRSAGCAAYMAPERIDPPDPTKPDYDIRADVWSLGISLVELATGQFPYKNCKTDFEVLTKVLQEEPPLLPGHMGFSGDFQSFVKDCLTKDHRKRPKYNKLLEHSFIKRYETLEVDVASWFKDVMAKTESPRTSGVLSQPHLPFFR
Particulars: at 1 µM.

Assay [20] addresses T2, Dual specificity mitogen-activated protein kinase kinase 7 (Homo sapiens). Particulars: at 10 µM.

Sequence of Misshapen-like kinase 1 (Homo sapiens) (Q8N4C8 whole entry, looked up): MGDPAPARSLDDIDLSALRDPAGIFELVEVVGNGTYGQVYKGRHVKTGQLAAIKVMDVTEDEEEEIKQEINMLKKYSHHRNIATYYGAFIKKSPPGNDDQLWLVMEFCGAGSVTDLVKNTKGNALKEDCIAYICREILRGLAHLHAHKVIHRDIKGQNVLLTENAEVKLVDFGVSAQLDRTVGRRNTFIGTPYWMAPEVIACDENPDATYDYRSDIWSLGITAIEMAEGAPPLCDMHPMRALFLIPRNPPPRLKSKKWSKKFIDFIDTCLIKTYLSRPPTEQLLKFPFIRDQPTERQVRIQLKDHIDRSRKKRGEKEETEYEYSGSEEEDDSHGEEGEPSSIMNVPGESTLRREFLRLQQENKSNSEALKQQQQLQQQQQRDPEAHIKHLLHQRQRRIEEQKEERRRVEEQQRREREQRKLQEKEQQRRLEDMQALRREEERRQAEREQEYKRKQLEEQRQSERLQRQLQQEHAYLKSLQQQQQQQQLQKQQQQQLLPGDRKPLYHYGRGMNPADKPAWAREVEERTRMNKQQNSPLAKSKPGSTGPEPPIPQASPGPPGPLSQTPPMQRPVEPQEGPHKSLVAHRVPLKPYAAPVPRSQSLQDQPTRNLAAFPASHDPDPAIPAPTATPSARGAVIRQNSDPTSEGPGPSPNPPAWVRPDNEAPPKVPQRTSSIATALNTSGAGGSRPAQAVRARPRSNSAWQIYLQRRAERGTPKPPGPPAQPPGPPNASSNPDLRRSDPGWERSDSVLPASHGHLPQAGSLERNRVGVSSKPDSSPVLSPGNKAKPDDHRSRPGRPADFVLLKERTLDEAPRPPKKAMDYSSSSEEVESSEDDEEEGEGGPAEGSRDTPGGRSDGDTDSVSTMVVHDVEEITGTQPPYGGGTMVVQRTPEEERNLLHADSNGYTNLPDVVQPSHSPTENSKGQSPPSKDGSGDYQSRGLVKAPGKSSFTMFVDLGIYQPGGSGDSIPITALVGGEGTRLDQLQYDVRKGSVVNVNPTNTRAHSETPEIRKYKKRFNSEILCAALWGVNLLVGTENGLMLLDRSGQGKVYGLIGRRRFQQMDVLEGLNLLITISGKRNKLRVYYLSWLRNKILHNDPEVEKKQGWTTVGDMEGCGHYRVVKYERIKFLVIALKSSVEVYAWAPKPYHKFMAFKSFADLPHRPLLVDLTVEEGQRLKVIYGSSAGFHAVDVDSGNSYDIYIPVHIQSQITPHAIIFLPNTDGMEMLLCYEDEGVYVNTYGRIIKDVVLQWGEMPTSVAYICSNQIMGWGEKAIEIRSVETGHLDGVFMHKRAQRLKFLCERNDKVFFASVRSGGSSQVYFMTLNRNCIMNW
Sequence of MAP kinase-activated protein kinase 2 (Homo sapiens) (P49137 whole entry, looked up): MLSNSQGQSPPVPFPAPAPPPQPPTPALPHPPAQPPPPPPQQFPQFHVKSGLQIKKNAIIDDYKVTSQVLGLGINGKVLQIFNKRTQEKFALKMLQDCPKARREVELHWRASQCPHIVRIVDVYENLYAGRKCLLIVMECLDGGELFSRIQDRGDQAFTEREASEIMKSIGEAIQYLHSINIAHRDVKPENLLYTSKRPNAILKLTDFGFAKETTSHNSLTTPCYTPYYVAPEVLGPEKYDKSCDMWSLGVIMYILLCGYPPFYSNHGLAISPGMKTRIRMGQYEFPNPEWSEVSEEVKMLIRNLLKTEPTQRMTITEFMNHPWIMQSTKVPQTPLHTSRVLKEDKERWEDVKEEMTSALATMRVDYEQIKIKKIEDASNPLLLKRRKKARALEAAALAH
Sequence of Serine/threonine-protein kinase MARK1 (Homo sapiens) (Q9P0L2 whole entry, looked up): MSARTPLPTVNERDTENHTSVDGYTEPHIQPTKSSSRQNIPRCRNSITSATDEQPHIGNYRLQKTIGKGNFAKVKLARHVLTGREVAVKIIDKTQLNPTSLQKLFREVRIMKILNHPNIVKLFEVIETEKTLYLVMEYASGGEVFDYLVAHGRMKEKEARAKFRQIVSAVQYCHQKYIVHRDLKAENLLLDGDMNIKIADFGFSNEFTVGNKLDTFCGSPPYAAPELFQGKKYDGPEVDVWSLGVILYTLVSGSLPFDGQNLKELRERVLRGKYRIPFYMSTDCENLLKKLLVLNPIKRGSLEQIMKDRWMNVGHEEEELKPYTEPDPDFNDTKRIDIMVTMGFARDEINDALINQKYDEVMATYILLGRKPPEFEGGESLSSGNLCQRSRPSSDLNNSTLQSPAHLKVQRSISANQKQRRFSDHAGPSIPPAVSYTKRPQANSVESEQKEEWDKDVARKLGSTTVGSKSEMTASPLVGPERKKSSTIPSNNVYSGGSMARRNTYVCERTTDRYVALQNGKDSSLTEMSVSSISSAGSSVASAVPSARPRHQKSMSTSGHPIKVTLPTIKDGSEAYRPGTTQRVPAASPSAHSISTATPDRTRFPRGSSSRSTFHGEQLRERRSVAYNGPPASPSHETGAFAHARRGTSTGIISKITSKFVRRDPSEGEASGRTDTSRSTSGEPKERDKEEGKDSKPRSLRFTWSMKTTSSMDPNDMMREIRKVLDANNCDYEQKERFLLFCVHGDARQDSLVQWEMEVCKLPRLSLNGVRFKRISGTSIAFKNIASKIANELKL
Sequence of Mitogen-activated protein kinase kinase kinase 9 (Homo sapiens) (P80192 whole entry, looked up): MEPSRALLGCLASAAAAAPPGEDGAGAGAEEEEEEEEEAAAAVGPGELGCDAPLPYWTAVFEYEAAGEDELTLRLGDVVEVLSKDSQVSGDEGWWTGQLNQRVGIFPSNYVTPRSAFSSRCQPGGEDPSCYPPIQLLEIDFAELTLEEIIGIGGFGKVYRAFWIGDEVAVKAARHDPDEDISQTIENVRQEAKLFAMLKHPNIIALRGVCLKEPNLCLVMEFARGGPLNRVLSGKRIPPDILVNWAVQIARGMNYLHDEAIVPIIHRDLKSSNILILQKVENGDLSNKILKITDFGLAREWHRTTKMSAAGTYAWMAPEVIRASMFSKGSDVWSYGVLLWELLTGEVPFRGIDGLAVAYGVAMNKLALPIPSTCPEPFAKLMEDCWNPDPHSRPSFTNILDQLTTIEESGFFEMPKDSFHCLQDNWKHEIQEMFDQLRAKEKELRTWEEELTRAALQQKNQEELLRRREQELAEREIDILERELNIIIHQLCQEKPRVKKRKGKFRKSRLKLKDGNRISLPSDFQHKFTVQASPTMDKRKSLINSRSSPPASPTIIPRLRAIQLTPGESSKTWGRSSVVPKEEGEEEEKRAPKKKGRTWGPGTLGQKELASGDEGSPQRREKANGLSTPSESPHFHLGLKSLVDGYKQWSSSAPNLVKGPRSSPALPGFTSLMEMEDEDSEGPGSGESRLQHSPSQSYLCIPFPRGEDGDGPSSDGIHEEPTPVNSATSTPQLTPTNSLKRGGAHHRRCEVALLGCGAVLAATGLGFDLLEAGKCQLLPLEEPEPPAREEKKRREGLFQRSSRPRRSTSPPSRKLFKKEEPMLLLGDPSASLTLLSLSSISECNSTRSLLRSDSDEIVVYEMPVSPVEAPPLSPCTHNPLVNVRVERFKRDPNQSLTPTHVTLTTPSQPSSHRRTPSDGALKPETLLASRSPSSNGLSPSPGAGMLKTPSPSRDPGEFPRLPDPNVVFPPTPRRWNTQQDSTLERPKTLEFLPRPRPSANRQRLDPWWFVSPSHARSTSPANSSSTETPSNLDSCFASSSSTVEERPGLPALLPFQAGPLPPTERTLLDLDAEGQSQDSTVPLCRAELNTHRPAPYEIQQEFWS
Sequence of Maternal embryonic leucine zipper kinase (Homo sapiens) (Q14680 whole entry, looked up): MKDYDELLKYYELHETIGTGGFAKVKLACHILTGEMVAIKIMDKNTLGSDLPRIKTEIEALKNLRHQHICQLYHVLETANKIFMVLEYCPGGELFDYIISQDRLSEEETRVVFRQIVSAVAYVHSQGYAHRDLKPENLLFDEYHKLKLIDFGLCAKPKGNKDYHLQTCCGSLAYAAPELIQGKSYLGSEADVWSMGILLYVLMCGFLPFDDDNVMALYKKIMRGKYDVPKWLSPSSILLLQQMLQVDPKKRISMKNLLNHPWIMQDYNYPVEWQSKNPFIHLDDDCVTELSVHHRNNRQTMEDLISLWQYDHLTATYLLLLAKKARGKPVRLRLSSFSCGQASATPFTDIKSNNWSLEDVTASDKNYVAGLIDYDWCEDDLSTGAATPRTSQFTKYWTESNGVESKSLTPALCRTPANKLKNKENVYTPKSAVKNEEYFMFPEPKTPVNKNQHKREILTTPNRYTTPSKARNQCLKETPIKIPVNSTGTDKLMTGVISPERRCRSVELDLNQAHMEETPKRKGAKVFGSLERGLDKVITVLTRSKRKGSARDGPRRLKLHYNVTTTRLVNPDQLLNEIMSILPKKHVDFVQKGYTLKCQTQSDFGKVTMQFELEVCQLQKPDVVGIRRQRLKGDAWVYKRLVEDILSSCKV
Sequence of MAP kinase-activated protein kinase 3 (Homo sapiens) (Q16644 whole entry, looked up): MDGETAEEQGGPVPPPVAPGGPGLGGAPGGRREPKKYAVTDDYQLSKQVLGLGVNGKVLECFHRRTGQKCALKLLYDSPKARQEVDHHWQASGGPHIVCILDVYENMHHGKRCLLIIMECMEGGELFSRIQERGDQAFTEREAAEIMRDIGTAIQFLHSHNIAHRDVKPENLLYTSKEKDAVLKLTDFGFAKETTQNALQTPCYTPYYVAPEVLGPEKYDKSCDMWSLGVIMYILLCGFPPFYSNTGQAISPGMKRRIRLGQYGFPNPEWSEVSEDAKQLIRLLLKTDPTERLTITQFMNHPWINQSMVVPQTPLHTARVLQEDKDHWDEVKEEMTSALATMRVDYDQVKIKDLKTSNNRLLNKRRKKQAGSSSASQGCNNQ

With `O=C1Nc2ccc(Br)cc2/C1=C\c1cc2c([nH]1)CCCC2`, the residual activity was 106% in [1]; 101% in assay [2]; 72% in assay [3]; 59% in assay [4]; 78% in [5]; 76% in assay [6]. For the same molecule, the residual activity in assay [7] was 84%; in assay [8], 83%; in assay [9], 84%; in assay [10], 63%; in [11], 49%; in [12], 108%. Also, in assay [13], the residual activity was 110%.

Turning to `Cc1ccc(NC2=CC(=O)c3sc(C)nc3C2=O)cc1`, the residual activity in [1] was found to be 87%; in [2], 61%; in [3], 87%; in assay [4], 80%; in assay [14], 99%; in [15], 116%. Further, the residual activity in assay [5] was determined as 95%; in assay [16], 85%; in assay [17], 106%; in assay [18], 94%; in assay [7] it was 104%; in assay [19], 74%. Further, the residual activity in [20] worked out at 101%; in assay [8], 101%; in assay [9], 82%; in assay [10], 98%; in assay [11], 90%; in assay [12] it was 95%. Further, the residual activity in [13] worked out at 91%.

`O=C1NC(=O)/C(=C/c2ccc3c(c2)OC(F)(F)O3)S1`: the residual activity was 87% in assay [1]; 81% in [2]; 100% in assay [3]; 76% in [4]; 114% in assay [14]; 109% in [15]. Also, the residual activity in assay [5] worked out at 114%; in assay [16], 82%; in [17], 85%; in assay [18] it was 73%; in [6], 72%; in assay [7] it was 93%. In addition, the residual activity came to 96% in assay [19]; 99% in assay [20]; 77% in [8]; 72% in assay [9]; 96% in assay [10]; 99% in [11]. Moreover, the results for the residual activity in [12] and in assay [13] were 112% and 104%, respectively.

Take `c1ccc(-c2n[nH]cc2-c2ccnc3ccccc23)nc1`: the residual activity in [1] turned out to be 109%; in assay [2], 125%; in [3] it was 93%; in [4] it was 81%; in assay [5], 97%; in [16], 82%. For the same molecule, the residual activity in [17] was found to be 72%; in assay [18], 27%; in assay [6] it was 75%; in assay [7] it was 48%; in assay [20], 87%; in [8], 77%. The residual activity is 97% in assay [9]; 100% in assay [10]; 103% in [11]; 102% in assay [12]; 100% in assay [13].

Consider `NC(=O)c1ccc2[nH]c(-c3ccc(Oc4ccc(Cl)cc4)cc3)nc2c1`, for which the residual activity in assay [1] turned out to be 126%; in assay [2] it was 127%; in [3], 85%; in assay [4] it was 70%; in assay [14] it was 91%; in assay [15], 111%. Besides, the residual activity in assay [5] came to 91%; in assay [16] it was 83%; in assay [17] it was 91%; in assay [18], 66%; in assay [6], 91%; in [7] it was 94%. Further, the residual activity is 94% in [19]; 103% in assay [20]; 93% in assay [8]; 96% in assay [9]; 89% in assay [10]; 34% in [11]. The residual activity turned out to be 113% in [12] and 127% in assay [13].

Turning to `Cc1nc2cc3nc(-c4cccs4)cnc3cc2n1C`, the residual activity in [1] came out at 114%; in assay [2], 100%; in assay [3] it was 107%; in assay [4] it was 100%; in assay [14], 120%; in assay [15], 91%. Moreover, the residual activity turned out to be 89% in assay [5]; 67% in [16]; 112% in [17]; 98% in assay [18]; 75% in assay [6]; 149% in [7]. In addition, the residual activity in assay [19] was found to be 109%; in [20], 110%; in assay [8], 82%; in assay [9], 105%; in [10] it was 86%; in [11], 44%. In addition, the residual activity in assay [12] turned out to be 116%; in [13], 102%.

Consider `N#CCCc1ccc2c(c1)-c1[nH]c3ccc([N+](=O)[O-])cc3c1CC(=O)N2`, for which the residual activity in assay [1] is 39%; in [2], 49%; in assay [3] it was 30%; in assay [4] it was 9%; in assay [5], 69%; in assay [16], 52%. For the same molecule, the residual activity in assay [17] came to 38%; in assay [18], 17%; in assay [10], 7%; in assay [11], 2%; in [12], 35%; in assay [13], 19%.

As to `Cc1cc(Nc2nc(-c3ccccc3)nc3ccccc23)n[nH]1`, the residual activity in [3] was 66%; in assay [4], 26%; in assay [15], 67%; in [5], 46%; in assay [16], 7%; in assay [17], 61%. In addition, the residual activity in [18] came to 14%; in [6], 101%; in [7], 71%; in [19], 72%; in [20], 58%; in [8], 55%. The residual activity in [9] was found to be 9%; in assay [10], 4%; in [11], 1%; in assay [12], 122%; in assay [13] it was 110%.
